In PubChem BioAssay (Tox21):
“And” between values parts separate entries of the source, which are not always exact repeats. Identical values can stand only once. Results filed as inconclusive are left out. The source made the active and inactive calls. Unless noted, the call rests on the fitted dose curve; in most records, active means well fitted curve in the direction sought with a large enough effect in the repeat runs; inconclusive means weak or mixed curves; inactive means no such curve, though single readings can be large; an effect the other way counts as inactive or inconclusive.

Tests used:
[1] = qHTS assay to identify small molecule antagonists of the androgen receptor (AR) signaling pathway using the MDA cell line in the presence of 0.5 nM R1881 - cell viability counter screen (AID 1259242); further: nearly all actives have a fitted effect of over 45% in size; further: potency means the concentration at half of the fitted maximal effect
Summary of the method: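 R1881 at 0.5 nM final stimulated MDA-kb2 cells during 16 hr compound treatment at 37C. Cytotoxicity read: CellTiter-Fluor fluorescence after 30 min.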

[2] = molecular target: Androgen receptor (Homo sapiens) (UniProt P10275); experiment: qHTS assay to identify small molecule antagonists of the androgen receptor (AR) signaling pathway using the MDA cell line in the presence of 0.5 nM R1881 (AID 1259243); further: potency means the concentration at half of the fitted maximal effect; nearly all actives have a fitted effect of over 50% in size
Summary of the method: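 We exposed MDA-kb2 cells to compounds under 0.5 nM R1881 stimulation for 16 hr at 37C and quantified MMTV-driven luciferase by luminescence.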

[3] = molecular target: Estrogen receptor (Homo sapiens) (UniProt P03372); experiment: qHTS assay to identify small molecule antagonists of the estrogen receptor alpha (ER-alpha) signaling pathway using the BG1 cell line in the presence of 0.1 nM 17-beta-estradiol (AID 1259244); further: nearly all actives have a fitted effect of over 50% in size; further: potency means the concentration at half of the fitted maximal effect
Summary of the method: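 VM7Luc4E2; 4xERE-luciferase; 0.1 nM E2 final; 22 h co-incubation, 37C; ONE-Glo luminescence after 30 min at room temperature.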

[4] = qHTS assay to identify small molecule HDAC inhibitors (AID 1259364); further: potency means the concentration at half of the fitted maximal effect;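 further: wild-type HCT-116 cells with endogenous class I/II HDAC activity; nearly all actives have a fitted effect of over 45% in size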
Summary of the method: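 Relative class I and II HDAC activity is taken from the luminogenic signal in HCT-116 cells, with compound exposure 2 hr and reagent development 30 min at room temperature.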

[5] = qHTS assay to identify small molecule HDAC inhibitors - cell viability counter screen (AID 1259365); further: nearly all actives have a fitted effect of over 50% in size; further: potency means the concentration at half of the fitted maximal effect
Summary of the method: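 Wild-type HCT-116 cells were seeded at 1,500 per well, incubated overnight at 37 C, then exposed to compounds in DMSO for 2hr. Viability was read by CellTiter-Glo luminescence after 30min at room temperature.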

[6] = qHTS assay to identify small molecule agonists of the sonic hedgehog signaling (Shh) pathway - cell viability counter screen (AID 1259366); further: nearly all actives have a fitted effect of over 50% in size; further: potency means the concentration at half of the fitted maximal effect
Summary of the method: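 NIH/3T3-derived 3T3 Gli1-Luc cells (stable Gli1-responsive firefly luciferase reporter) were seeded, rested 4 hr at 37 C/5% CO2, then exposed to compounds in DMSO for 24 hr; viability was read by CellTiter-Fluor fluorescence in the same wells.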

[7] = qHTS assay to identify small molecule agonists of the sonic hedgehog signaling (Shh) pathway (AID 1259368; calls by dose curve; further: series mostly up to about 92 µM; nearly all actives have a fitted effect of over 15% in size)
Summary of the method: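 Mouse fibroblast (NIH/3T3) reporter cells with stably integrated Gli1-Luc were treated 24 hr with compound; firefly luciferase luminescence served as the read-out.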

[8] = qHTS assay to identify small molecule agonists of the androgen receptor (AR) signaling pathway in the presence of an antagonist - cell viability counter screen (AID 1259379); further: potency means the concentration at half of the fitted maximal effect; nearly all actives have a fitted effect of over 25% in size
Summary of the method: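 A CellTiter-Fluor read-out measured viability of MDA-kb2 reporter cells (MMTV promoter with AR and GR response elements). Treatment: nilutamide 3.0uM final with compounds at 15 concentrations, 16 hr, 37C, 0% CO2.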

[9] = qHTS assay to identify small molecule agonists of the estrogen receptor beta (ER-beta) signaling pathway - cell viability counter screen (AID 1259380); further: nearly all actives have a fitted effect of over 30% in size; further: potency means the concentration at half of the fitted maximal effect
Summary of the method: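 Cells used were ER-beta-UAS-bla HEK293T in medium with 2% charcoal-stripped FBS. They were treated for 16 hr at 37C. Viability came from CellTiter-Glo luminescence.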

[10] = molecular target: Androgen receptor (Homo sapiens) (UniProt P10275); experiment: qHTS assay to identify small molecule agonists of the androgen receptor (AR) signaling pathway in the presence of an antagonist (AID 1259381; calls by dose curve; further: nearly all actives have a fitted effect of over 15% in size)
Summary of the method: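 Using human MDA-kb2 cells with an MMTV promoter–luciferase construct (AR and GR response elements), agonist activity is scored under 3.0uM nilutamide (final) co-treatment; 16hr incubation, 37C, luminescence readout via ONE-Glo.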

[11] = molecular target: Estrogen receptor (Homo sapiens) (UniProt P03372); experiment: qHTS assay to identify small molecule agonists of the estrogen receptor alpha (ER-alpha) signaling pathway in the presence of an antagonist (AID 1259383; calls by dose curve; further: top concentration of the series differs between compounds; nearly all actives have a fitted effect of over 15% in size)
Summary of the method: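 Using VM7Luc4E2 cells seeded 24hr before treatment, antagonist ICI-182,780 (10.0nM final) was added, followed by compounds at 15 concentrations. Plates incubated 22hr; ONE-Glo luminescence quantified reporter activity.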

[12] = qHTS assay to identify small molecule agonists or antagonists of the thyroid stimulating hormone receptor (TSHR) signaling pathway - wild type cell line counter screen (AID 1259384; calls by dose curve)
Summary of the method: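 Wild-type HEK293 cells were plated 18 h at 37 C/5% CO2, pin-dosed with compound plus Ro20-1724 medium, held 30 min at room temperature, then given cAMP-d2 and anti-cAMP-cryptate; fluorescence was read after 1 h. Fifteen concentrations, triplicate.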

[13] = molecular target: Thyrotropin receptor (Homo sapiens) (UniProt P16473); experiment: qHTS assay to identify small molecule antagonists of the thyroid stimulating hormone receptor (TSHR) signaling pathway (AID 1259385; calls by dose curve; further: nearly all actives have a fitted effect of over 20% in size)
Summary of the method: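 TSHR-HEK293 cells were plated and held 18 h at 37C/5% CO2, then given compound plus Ro20-1724 and stimulated with TSH at 1.5 ng/mL final. After 30 min at room temperature, cAMP was detected with cAMP-d2/anti-cAMP-cryptate (1 h) by fluorescence.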

[14] = molecular target: Estrogen receptor beta (Homo sapiens) (UniProt Q92731); experiment: qHTS assay to identify small molecule antagonists of the estrogen receptor beta (ER-beta) signaling pathway (AID 1259378; active means well fitted inhibition curve with a large enough effect in the signal ratio in the repeat runs, not every such curve was filed as active; the % refers to the signal ratio; further: potency means the concentration at half of the fitted maximal effect)
Summary of the method: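 ER-beta-UAS-bla HEK293T (GripTite) cells in 2% charcoal-stripped FBS medium were preincubated 6 hr at 37C, dosed with compound, then stimulated with 1 nM E2 (final) for 16 hr; beta-lactamase reporter read by B/G FRET fluorescence after 2 hr substrate loading.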

[15] = qHTS assay to identify small molecule antagonists of the estrogen receptor beta (ER-beta) signaling pathway - cell viability counter screen (AID 1259382); further: nearly all actives have a fitted effect of over 55% in size; further: potency means the concentration at half of the fitted maximal effect
Summary of the method: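 Agonist-stimulated (1nM E2) ER-beta-UAS-bla HEK293T cells are incubated with library compounds for 16 hr at 37C. Cell viability is then assessed in the reporter-assay wells by adding CellTiter-Glo and reading luminescence after 30 min.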

[16] = qHTS assay to identify small molecule antagonists of the sonic hedgehog signaling (Shh) pathway - cell viability counter screen (AID 1259367); further: potency means the concentration at half of the fitted maximal effect; nearly all actives have a fitted effect of over 55% in size
Summary of the method: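 After a 4 hr settling period, 3T3 Gli1-Luc cells were treated with DMSO-dissolved chemicals and conditioned medium, kept 24 hr at 37C in 5% CO2, and assayed for viability by CellTiter-Fluor fluorescence following 1 hr reagent incubation.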

[17] = qHTS assay to identify small molecule antagonists of the sonic hedgehog signaling (Shh) pathway (AID 1259369; calls by dose curve; further: potency means the concentration at half of the fitted maximal effect; nearly all actives have a fitted effect of over 45% in size)
Summary of the method: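 Conditioned medium drives Shh signalling in 3T3Gli1-Luc cells; compounds in DMSO co-applied, 24hr at 37 C, then luciferase luminescence.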

[18] = molecular target: Estrogen receptor beta (Homo sapiens) (UniProt Q92731); experiment: qHTS assay to identify small molecule agonists of the estrogen receptor beta (ER-beta) signaling pathway (AID 1259377; active means well fitted activation curve with a large enough effect in the signal ratio in the repeat runs, not every such curve was filed as active; the % refers to the signal ratio)
Summary of the method: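 ER-beta-UAS-bla HEK293T (GripTite) cells carrying a UAS-driven beta-lactamase reporter, in medium with 2% charcoal-stripped FBS, were exposed to compounds for 16 hr at 37C; LiveBLAzer B/G FRET substrate was then added and fluorescence read after 2 hours at room temperature.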

Measured: Potency

Estrogen receptor (Homo sapiens), sequence (P03372 whole entry, looked up): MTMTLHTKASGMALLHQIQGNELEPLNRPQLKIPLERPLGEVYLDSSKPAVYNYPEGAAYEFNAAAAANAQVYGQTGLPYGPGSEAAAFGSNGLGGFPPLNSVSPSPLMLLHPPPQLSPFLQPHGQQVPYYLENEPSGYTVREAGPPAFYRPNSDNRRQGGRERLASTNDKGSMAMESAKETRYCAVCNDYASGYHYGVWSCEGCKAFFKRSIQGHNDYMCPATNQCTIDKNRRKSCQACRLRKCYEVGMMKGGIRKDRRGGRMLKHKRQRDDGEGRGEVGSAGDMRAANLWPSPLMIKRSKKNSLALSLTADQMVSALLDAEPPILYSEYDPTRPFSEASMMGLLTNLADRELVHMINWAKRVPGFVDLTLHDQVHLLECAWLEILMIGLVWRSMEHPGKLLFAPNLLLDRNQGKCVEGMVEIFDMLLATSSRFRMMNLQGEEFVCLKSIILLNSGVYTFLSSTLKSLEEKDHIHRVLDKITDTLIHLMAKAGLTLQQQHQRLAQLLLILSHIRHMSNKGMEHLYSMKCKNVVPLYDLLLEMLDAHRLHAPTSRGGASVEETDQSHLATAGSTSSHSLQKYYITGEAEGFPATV
Thyrotropin receptor (Homo sapiens), sequence (P16473 whole entry, looked up): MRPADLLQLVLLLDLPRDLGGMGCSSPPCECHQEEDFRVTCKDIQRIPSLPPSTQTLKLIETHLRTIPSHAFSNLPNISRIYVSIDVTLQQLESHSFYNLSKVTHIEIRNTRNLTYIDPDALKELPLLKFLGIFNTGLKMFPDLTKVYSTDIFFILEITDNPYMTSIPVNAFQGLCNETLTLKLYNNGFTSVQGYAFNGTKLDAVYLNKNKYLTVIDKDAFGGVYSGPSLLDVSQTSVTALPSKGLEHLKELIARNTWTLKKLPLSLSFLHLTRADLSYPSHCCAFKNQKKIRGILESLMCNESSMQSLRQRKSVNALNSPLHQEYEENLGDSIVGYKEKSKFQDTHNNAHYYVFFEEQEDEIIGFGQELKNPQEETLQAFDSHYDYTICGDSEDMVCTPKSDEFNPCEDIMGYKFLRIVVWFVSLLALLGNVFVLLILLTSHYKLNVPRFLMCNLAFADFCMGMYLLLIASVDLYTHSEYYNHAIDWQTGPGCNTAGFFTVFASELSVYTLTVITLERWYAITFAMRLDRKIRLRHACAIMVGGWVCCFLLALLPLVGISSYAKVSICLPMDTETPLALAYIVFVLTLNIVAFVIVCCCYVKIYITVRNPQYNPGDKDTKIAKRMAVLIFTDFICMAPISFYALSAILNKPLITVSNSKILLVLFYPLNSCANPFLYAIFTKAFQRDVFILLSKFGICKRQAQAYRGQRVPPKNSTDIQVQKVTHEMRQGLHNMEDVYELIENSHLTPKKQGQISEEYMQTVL
Androgen receptor (Homo sapiens), sequence (P10275 whole entry, looked up): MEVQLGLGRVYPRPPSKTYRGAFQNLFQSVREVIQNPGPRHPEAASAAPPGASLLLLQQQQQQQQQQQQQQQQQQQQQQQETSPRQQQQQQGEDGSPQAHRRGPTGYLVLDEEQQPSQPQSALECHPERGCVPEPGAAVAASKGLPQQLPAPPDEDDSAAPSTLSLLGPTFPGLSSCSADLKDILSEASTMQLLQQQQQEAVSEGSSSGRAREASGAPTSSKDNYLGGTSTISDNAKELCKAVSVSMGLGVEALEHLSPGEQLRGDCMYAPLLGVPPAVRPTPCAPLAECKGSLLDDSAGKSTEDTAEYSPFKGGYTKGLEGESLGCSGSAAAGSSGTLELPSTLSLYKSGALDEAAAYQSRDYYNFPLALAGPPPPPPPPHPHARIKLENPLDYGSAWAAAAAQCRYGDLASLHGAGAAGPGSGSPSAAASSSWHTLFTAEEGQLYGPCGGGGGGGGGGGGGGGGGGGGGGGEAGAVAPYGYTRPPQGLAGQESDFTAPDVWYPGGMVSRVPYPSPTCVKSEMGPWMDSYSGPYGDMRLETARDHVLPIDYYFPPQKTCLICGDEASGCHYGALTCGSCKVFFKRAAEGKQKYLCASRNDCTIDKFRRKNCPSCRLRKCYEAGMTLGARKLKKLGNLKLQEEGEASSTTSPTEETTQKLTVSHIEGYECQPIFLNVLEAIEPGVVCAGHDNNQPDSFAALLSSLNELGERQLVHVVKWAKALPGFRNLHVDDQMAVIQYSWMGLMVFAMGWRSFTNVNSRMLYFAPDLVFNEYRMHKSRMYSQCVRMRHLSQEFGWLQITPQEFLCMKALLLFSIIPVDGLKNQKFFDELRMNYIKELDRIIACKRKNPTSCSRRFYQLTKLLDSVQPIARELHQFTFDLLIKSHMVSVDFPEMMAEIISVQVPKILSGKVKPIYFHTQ
Estrogen receptor beta (Homo sapiens), sequence (Q92731 whole entry, looked up): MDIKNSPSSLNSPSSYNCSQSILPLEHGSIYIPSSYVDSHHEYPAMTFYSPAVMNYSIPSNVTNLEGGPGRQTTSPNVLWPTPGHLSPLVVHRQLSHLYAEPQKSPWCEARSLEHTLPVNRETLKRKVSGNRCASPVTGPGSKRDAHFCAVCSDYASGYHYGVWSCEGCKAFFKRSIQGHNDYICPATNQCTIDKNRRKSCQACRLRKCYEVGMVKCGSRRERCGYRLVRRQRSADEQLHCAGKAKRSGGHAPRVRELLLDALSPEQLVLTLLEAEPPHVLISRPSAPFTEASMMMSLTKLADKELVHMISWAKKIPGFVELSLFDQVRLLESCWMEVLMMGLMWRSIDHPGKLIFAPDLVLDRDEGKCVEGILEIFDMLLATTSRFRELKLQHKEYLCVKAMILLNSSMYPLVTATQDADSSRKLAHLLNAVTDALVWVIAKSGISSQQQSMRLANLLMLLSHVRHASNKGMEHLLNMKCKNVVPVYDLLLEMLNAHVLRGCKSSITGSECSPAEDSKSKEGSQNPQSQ

O=C(Nc1cccc([N+](=O)[O-])c1)c1cc2ccccc2cc1O
active: [1] 6.86 µM | [2] 5.45 µM | [3] 5.45 µM | [4] 1.54 µM | [8] 3.86 µM | [9] 30.6 µM
inactive: [5] | [6] | [7] | [10] | [11] | [12] | [13]

O=CC=C(c1ccccc1)c1ccccc1
active: [3] 69.1 µM | [14] 7.76 µM | [9] 27.5 µM | [15] 27.5 µM
inactive: [1] | [4] | [5] | [7] | [12] | [13]

CCCCCCCCCCCCCCCCCC[N+](C)(C)Cc1ccccc1
active: [1] 49 µM | [2] 17.4 µM | [3] 55 µM | [5] 61.7 µM | [16] 30.9 µM | [17] 0.155 µM | [8] 55 µM | [9] 24.6 µM
inactive: [4] | [7] | [10] | [11] | [12] | [13]

Oc1ccc2cc(SSc3ccc4cc(O)ccc4c3)ccc2c1
inactive: [1] | [4] | [5] | [7] | [15] | [12] | [13]
active: [16] 61.2 µM and 48.6 µM | [17] 19.4 µM and 21.7 µM | [8] 61.2 µM and 61.1 µM

Cc1[nH]nc2c1N=C(c1ccccc1Cl)c1cc([N+](=O)[O-])ccc1N2
active: [1] 27.3 µM | [6] 13.7 µM | [16] 8.63 µM | [17] 1.72 µM | [8] 30.6 µM | [9] 27.3 µM | [15] 48.6 µM
inactive: [4] | [5] | [7] | [12]

O=C(O)c1cc(O)c2c(c1)C(=O)c1cccc(O)c1C2=O
active: [4] 14.1 µM
not listed: [2] | [8] | [10] | [14] | [16] | [17] | [18]
inactive: all other assays above

CC(C)(C)c1ccc(C(=O)CCCN2CCC(OC(c3ccccc3)c3ccccc3)CC2)cc1
active: [1] 21.1 µM | [17] 11.9 µM | [14] 13.3 µM | [8] 29.8 µM | [9] 18.8 µM | [15] 23.7 µM
inactive: [4] | [5] | [7] | [18] | [12] | [13]
